A selection: hits, their analogues and other compounds. The true share with any hit is near 6.2%.
S2 tox – reduces viability in counter-screen for ATXN expression inhibitors; S2 cells (HEK-293 line with an ATXN2-luciferase reporter) viability, CellTiter-Fluor protease fluorescence, 24 h; Potency, µM (doses to about 56.7 µM), most hits filed as cytotoxic; 400,000 tested, 0.49% active; AID 651635; also: nearly all actives have a fitted effect of over 40% in size
KB-3-1 cytotox – kills parental KB-3-1 adenocarcinoma cells. KB-3-1 viability, CellTiter-Glo ATP luminescence, 72 h. Potency, µM (top dose mostly 46.1 µM), most hits filed as cytotoxic. 400,000 tested, 1.4% active; also: % is scaled to controls: 0 for no effect and ±100 for the full control effect; nearly all actives have a fitted effect of over 60% in size
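Viability of parental KB-3-1 cells, measured by CellTiter-Glo luminescence, followed a 72 h incubation at 37 °C with pinned compounds in phenol-red-free DMEM containing 10% FBS.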
HT1080-NT tox – kills 2HG-producing HT-1080-NT fibrosarcoma cells | HT-1080-NT fibrosarcoma viability, CellTiter-Glo ATP luminescence, 48 h | Potency, µM (highest dose often 46.1 µM), for the others: top-dose activity, negative = less viability, hits mostly cytotoxic | 360,000 tested, 1.6% active;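 also: NT is the 2HG producing partner of a matched IDH1 knockdown line; 0% = DMSO-treated cells and -100% = media-only wells without cells; nearly all actives have a fitted effect of over 55% in size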
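HT-1080-NT fibrosarcoma cells (2HG-overproducing), 750 cells/well in RPMI with 5% FBS, dosed after 2 h and incubated 48 h at 37C. CellTiter-Glo luminescence normalized to DMSO and no-cell wells; concentration-response curves fitted and classed.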
ATXN2 expr inh – reduces ATXN2 reporter expression in HEK-293 cells; HEK-293 ATXN2-luciferase reporter, luminescence, 24 h; Potency, µM (doses to about 57 µM), for the others: at the top dose activity change, negative = inhibition, usual class: inhibitors; 360,000 tested, 0.72% active; AID 1745845; also: % is scaled to controls: 0 for no effect and ±100 for the full control effect; nearly all actives have a fitted effect of over 55% in size
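ATXN2-luciferase reporter cells (luciferase flanked by upstream and downstream ATXN2 gene portions) were treated 24 h at 37 °C with compounds at up to 57 uM. SteadyGlo luminescence gave expression; GF-AFC fluorescence gave viability.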
KB-V1 MDR tox – KB-V1 MDR subline cytotoxicity; 400,000 tested, 3.4% active; KB-V1 MDR cells viability, CellTiter-Glo, 72 h; Potency, µM (titrated, usually from 46.1 µM), hits mostly cytotoxic; also: % is scaled to controls: 0 for no effect and ±100 for the full control effect; nearly all actives have a fitted effect of over 60% in size
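Cells of the MDR subline KB-V1 are plated, dosed with compound at multiple concentrations, and incubated 72 h at 37 degrees C; CellTiter-Glo is then added and luminescence read after 10 min.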
HT1080 IDH1KD tx – toxicity to HT-1080 IDH1 knockdown cells (counter line) | HT-1080 IDH1 knockdown viability, ATP luminescence, 48 h | Potency, µM (top dose mostly 46.1 µM), inactives show at the top dose activity, negative = toxicity, hits mostly cytotoxic | 360,000 tested, 2% active | AID 686971;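 also: 0% = DMSO wells and -100% = cell-free medium wells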
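IDH1KD HT-1080 cells, 750/well, RPMI + 5% FBS; compound pinned after 2 h settling; 48 h, 37 °C; CellTiter-Glo luminescence; % activity normalised to DMSO and no-cell wells; curves fitted, classed by r2 and efficacy.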
* = called active by the depositor; i = inactive; ? = inconclusive; . = no result given; [ ] = dose if it differs, or a comment. Calls follow the shape of the dose curve; as a rule, active = well fitted curve in the direction sought with a large enough effect; inconclusive = small, poorly fitted or top-dose-only effect, or another doubt; inactive = no such curve, though single readings can be large; an effect the other way counts as inactive or inconclusive. Potency is read from the fitted curve at half-maximal effect.

SMILES	S2 tox	KB-3-1 cytotox	HT1080-NT tox	ATXN2 expr inh	KB-V1 MDR tox	HT1080 IDH1KD tx
Cc1cc(C)c2nc(C(F)(F)F)nc(NCCCN3CCOCC3)c2c1	i	?	18µM*	-23%	3.7µM*	16µM*
COc1ccc(CCNC(=O)C(=O)NCC(c2ccc3c(c2)OCO3)N2CCOCC2)cc1 (stereo not drawn)	i	i	.	-2%	i	.
Cc1cccc(C(=O)NNC(=O)c2c(O)c3ccccc3n(C)c2=O)c1	i	i	?	-9%	?	?
CCOCCCn1c(SCC(=O)Nc2cccc(OC)c2)nc2ccccc2c1=O	?	i	9%	?	?	-6%
CCc1ccc(CNC(=O)CCCn2ccc3cc(S(=O)(=O)N4CCCC4)ccc32)cc1	13µM*	5.8µM*	.	?	?	.
O=C1NC[C@H](CCCCN2C[C@H](Cc3ccc(O)cc3)N(Cc3ccccc3)C(=O)C2=O)N(Cc2ccccc2)C1=O	i	i	20%	9%	i	16%
COc1ccc(C2C(Oc3ccccc3)C(=O)N2c2cc(C)ccc2C)cc1OC (stereo not drawn)	i	i	2%	1%	6.5µM*	2%
CCC(C(=O)Nc1ccc2c(c1)OCCO2)n1nnc2ccccc2c1=O (stereo not drawn)	i	i	-4%	9%	i	5%
CCOC(=O)/C(=N\Nc1ccccc1Cl)N1CCN(Cc2ccccc2)CC1	i	i	-5%	5%	3.7µM*	-2%
CCOC(=O)c1c(NC(=O)CN2C(=O)NC3(CCCCC3)C2=O)sc(C)c1-c1ccc(C)cc1	i	?	-3%	1%	21µM*	-9%
CCOc1cc(CNc2ccc(N3CCCCC3)cc2)cc(Br)c1OCC(=O)NC(C)(C)C	i	i	-11%	-17%	15µM*	-5%
Cc1ccc(Nc2ncnc3onc(C)c23)cc1Cl	i	i	.	-4%	i	.
O=C(CSc1nn(-c2ccccc2)c(=S)s1)Nn1cnnc1	i	i	6%	-6%	i	2%
Oc1cccc(Nc2nc(NCC3CCCO3)c3ccccc3n2)c1 (stereo not drawn)	?	?	?	-22%	18µM*	-23%
Cc1ccc(-n2nc(C(=O)Nc3ccc(F)cc3Cl)c(=O)n(C)c2=O)cc1	i	i	.	-4%	i	.
COc1ccc(CCNC(=O)COc2ccc(S(=O)(=O)NC(C)C)cc2Cl)cc1OC	i	i	?	3%	i	11µM*
Cc1oc2ncn(C)c(=O)c2c1C(=O)N1CCN(c2ccccc2F)CC1	i	i	.	3%	i	.
COc1cc2c(Oc3ccc(NC(=O)C4(C(=O)Nc5ccc(F)cc5)CC4)cc3F)ccnc2cc1OCCCN1CCOCC1	.	.	.	27µM*	.	.
CCOc1ccccc1NC(=O)C1=C(C)Nc2ncnn2C1c1ccccn1 (stereo not drawn)	i	i	.	5%	i	.
Cc1c(-c2ccccc2)n(-c2ccccc2O)c2nc3c(c(=O)n(C)c(=O)n3C)n12	i	?	.	-4%	?	.
O=C(CCc1ccc(O)cc1)NN=Cc1ccc2c(c1)OCO2	i	?	?	.	i	5.8µM*
Cc1cc2nc(-c3ccco3)c(Cc3cccc(Cl)c3)n2c(C)c1Br	?	i	29µM*	?	i	21µM*
Cc1cc(C)cc(-n2ncc3c2CCCC3NC(=O)c2ccccc2N2CCOCC2)c1 (stereo not drawn)	?	?	?	-15%	?	16µM*
CC1=CC(C)(C)N2C(=O)C(=O)c3cc(OC(=O)c4ccco4)cc1c32	?	?	2.3µM*	-33%[11.3 µM]	?	16µM*
COc1ccc2nc(C)cc(Nc3ccc(C)cc3)c2c1	i	i	?	-2%	i	?
SMILES	S2 tox	KB-3-1 cytotox	HT1080-NT tox	ATXN2 expr inh	KB-V1 MDR tox	HT1080 IDH1KD tx
O=C(/C=C/c1ccc2c(c1)OCO2)Nc1nncs1	i	5.8µM*	?	-22%	i	1µM*
CCN(Cc1ccccc1)S(=O)(=O)c1ccc(C(=O)Nc2nnc(C3CC3)o2)cc1	i	?	-15%	20µM*	i	-17%
Cc1cc(C)c(S(=O)(=O)N2CCN(C(=O)c3ccccc3OCc3c(C)noc3C)CC2)c(C)c1	i	i	-7%	-15%	7.3µM*	0%
CN1CCc2c(OCc3ccc(F)cc3)cccc2C1=O	i	i	-5%	-12%	?	-13%
CCOC(=O)c1cnc(Nc2nc3ccccc3o2)nc1CN1CCN(C)CC1	i	?	?	0%	13µM*	15µM*
CC1Cc2ccccc2N1C(=O)CSc1nnnn1C (stereo not drawn)	i	i	-9%	-10%	i	-4%
COc1ccc2nc(NC(=O)c3ccc([N+](=O)[O-])o3)sc2c1	?	18µM*	?	21%	?	18µM*
O=C(c1c(F)cccc1F)N(Cc1ccccn1)C1CCCC1	i	i	-2%	-9%	21µM*	?
Cc1ccccc1OCC(=O)OCc1cc(=O)n2nc(C3CCCCC3)sc2n1	i	i	.	6%	i	.
COc1cc2nc(N3CCNCC3)nc(N)c2cc1OC	.	?	0%	.	i	2%
COC(=O)c1cccc(Nc2c(-c3cc(Br)ccc3O)nc3nc[nH]n23)c1	i	i	.	-2%	?	.
CCOC(=O)C1=C(c2cccc(Oc3ccccc3)c2)NC(=S)NC1C (stereo not drawn)	i	?	?	-25%	16µM*	-8%[9.24 µM]
COc1ccc(S(=O)(=O)N2CCCCCC2)cc1NC(=O)Cc1cc(OC)c(OC)c(OC)c1	?	i	1%	-4%	2.3µM*	-1%
CCOC(=O)CC(=O)CSc1nc(CC)c(C)cc1C#N	?	i	12%	-28%	i	7%
C#Cc1cccc(Nc2ncnc3cc(OCCOC)c(OCCO)cc23)c1	.	.	.	-28%	.	.
CCN(CC(O)Cn1c2ccccc2c2ccccc21)S(=O)(=O)c1ccc(F)cc1 (stereo not drawn)	i	?	?	-8%	12µM*	?
Cc1ccc([C@H]2C[C@@H](O)[C@H](n3cc(COC(=O)c4ccccc4)nn3)CN2C(=O)c2cccs2)cc1	?	i	-2%	1%	i	-1%

Screening data as filed in PubChem.
